Screening data from PubChem.
This is a sample that favours compounds with a hit; in the whole collection about 6.6% have one here.
SW480 rereplic – A quantitative high throughput screen for small molecules that induce DNA re-replication in SW480 colon adenocarcinoma cells | Potency, µM (doses to about 46.1 µM), without a hit: at the top dose re-replication activation, hits mostly activators | AID 624297, 2012 | SW480 DNA re-replication, Hoechst DNA content imaging, 48 h | actives 1.8% (n = 340,000); further: % of control where 0% means no effect; nearly all actives have a fitted effect of over 55% in size
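Compounds, transferred as 23 nL by pin tool, were incubated with cells for 48 hr; DNA content per nucleus was then quantified by Hoechst staining and fluorescence plate imaging.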
KB-V1 cytotox – qHTS assay for MDR1-selective chemotherapeutics: Primary screen using the drug-selected MDR subline cells KB-V1; Potency, µM (doses to about 46.1 µM), most hits filed as cytotoxic; AID 1347076, 2019; KB-V1 MDR cells viability, CellTiter-Glo, 72 h; actives 3.4% (n = 400,000); further: on the % scale 0 is the no-effect control and ±100 the full control effect; nearly all actives have a fitted effect of over 60% in size
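KB-V1 cells (P-gp-expressing MDR subline of KB-3-1) in phenol-red-free DMEM with 10% FBS were exposed to library compounds over a concentration series for 72 h at 37 degrees C. Viability read by CellTiter-Glo luminescence; concentration-effect curves fitted after normalization.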
PTAP TSG101 blk – qHTS Assay for Iinhibitors of HIV-1 Budding by Blocking the Interaction of PTAP/TSG101 | Tumor susceptibility gene 101 protein (Homo sapiens), Q99816 | Fluorescence polarization, FITC-PTAP peptide / Tsg101 binding | Potency, µM (series often up to 115 µM), for inactives: at the top dose activity change, negative = inhibition, hits mostly inhibitors | 340,000 tested, under 10 active | AID 493005, 2010; active means well fitted inhibition curve with a large enough effect in the main read-out, with a control signal flat, not every such curve was filed as active; inconclusive means small, poorly fitted or top-dose-only effect, or effect the other way, or a change in a side signal; inactive means no such curve, though single readings can be large or run the other way; further: % of control where 0% means no effect
Target sequence (Q99816 whole entry, looked up): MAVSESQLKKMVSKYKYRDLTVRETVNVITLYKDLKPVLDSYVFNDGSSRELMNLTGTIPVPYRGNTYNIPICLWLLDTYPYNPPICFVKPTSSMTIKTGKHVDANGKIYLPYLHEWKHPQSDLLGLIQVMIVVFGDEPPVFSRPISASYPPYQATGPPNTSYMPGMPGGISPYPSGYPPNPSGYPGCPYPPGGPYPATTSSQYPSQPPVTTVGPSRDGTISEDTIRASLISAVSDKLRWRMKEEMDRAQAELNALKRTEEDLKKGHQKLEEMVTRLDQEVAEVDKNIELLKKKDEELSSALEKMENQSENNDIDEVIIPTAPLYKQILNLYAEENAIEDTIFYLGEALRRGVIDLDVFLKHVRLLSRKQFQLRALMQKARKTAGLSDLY
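Steps: Tsg101 binding domain dispensed (10 uM final), compounds pinned in DMSO, FITC-labeled PTAP-motif peptide added (50 nM final); after 20 min binding at room temperature, polarization measured.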
RGS4 inh – Inhibitors of Regulator of G Protein Signaling (RGS) 4: qHTS; Transcreener GDP fluorescence polarization, RGS4-accelerated GTP hydrolysis; Potency, µM (highest dose often 114 µM), for the others: top-dose activity change, negative = inhibition, most hits filed as inhibitors; actives 0.039% (n = 390,000); further: on the % scale 0 is the no-effect control and ±100 the full control effect; nearly all actives have a fitted effect of over 75% in size
Target sequence (P49798 whole entry, looked up): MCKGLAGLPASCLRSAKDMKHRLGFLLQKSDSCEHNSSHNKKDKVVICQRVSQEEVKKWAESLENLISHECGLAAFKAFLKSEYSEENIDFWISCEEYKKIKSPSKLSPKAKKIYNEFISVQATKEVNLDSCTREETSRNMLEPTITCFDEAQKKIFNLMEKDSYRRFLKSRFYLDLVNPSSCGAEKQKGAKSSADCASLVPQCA
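MLSMR compounds (23 nl, pin-transferred) preincubated 10 min at room temperature with a 500nM (2x) first reagent, then RGS4 at 900nM (2x) plus Transcreener GDP mix added; fluorescence polarization (620/688 nm) read before and after 90 min at 30 °C.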
MCF10A rerep – A quantitative high throughput screen for small molecules that induce DNA re-replication in MCF 10a normal breast cells. MCF 10A DNA re-replication, Hoechst nuclear intensity, 48 h. Potency, µM (top dose mostly 46.1 µM), without a hit: at the highest dose activity, positive = re-replication, hits mostly activators. AID 624296, 2012. actives 2.9% (n = 350,000); further: % of control where 0% means no effect; nearly all actives have a fitted effect of over 50% in size
KB-3-1 cytotox – qHTS assay for MDR1-selective chemotherapeutics: Primary screen using the parental adenocarcinoma cell KB-3-1; Potency, µM (highest dose often 46.1 µM), actives largely listed as cytotoxic; actives 1.4% (n = 400,000); KB-3-1 viability, CellTiter-Glo ATP luminescence, 72 h; further: on the % scale 0 is the no-effect control and ±100 the full control effect; nearly all actives have a fitted effect of over 60% in size
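Parental KB-3-1 adenocarcinoma cells in phenol-red-free DMEM with 10% FBS were pin-treated with compounds at several concentrations, incubated 72 h at 37 °C, and viability read by CellTiter-Glo luminescence; concentration-effect curves were fitted after normalization.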
The depositor's hits bear a star; i = inactive; u = inconclusive; x = no result shown; ! = not confirmed by another sample; [ ] = remark or other dose. Unless noted, the call rests on the fitted dose curve; in most records, active means well fitted curve in the direction sought with a large enough effect; inconclusive means small, poorly fitted or top-dose-only effect, or another doubt; inactive means no such curve, though single readings can be large; an effect the other way counts as inactive or inconclusive. Potency means the concentration at half of the fitted maximal effect.

SMILES	SW480 rereplic	KB-V1 cytotox	PTAP TSG101 blk	RGS4 inh	MCF10A rerep	KB-3-1 cytotox
c1ccc(-c2cccc(-c3ccccn3)n2)nc1	u	1.84µM*	-10.2%	27.6%	u	u
COc1ccc(C(=O)/C=C/c2ccsc2)cc1CSCC(=O)O	u	i	-0.2%	-21.9%	18.4µM*	i
Cc1ccc(NC(=O)CN2C(=O)c3cccnc3Sc3ccccc32)c(Br)c1	x	x	x	-23.0%	x	x
CCN=c1scc(-c2ccc3c(c2)NC(=O)CO3)n1N=C1CCCC1	2.3%	u	-3.5%	-20.3%	u	u
COc1ccc(C2=Nc3nc(-c4ccccc4)cn3C(c3ccc(OC)cc3)C2)cc1 (configuration not stated)	16.4µM*	i	2.6%	-6.0%	u	i
COc1ccc(-c2nc(CCNC(=O)c3ccccc3)cs2)cc1OC	x	x	x	4.5%	x	x
COc1cccc(-n2c(SCC(=O)N3CCc4ccccc43)nc3c([nH]c4ccccc43)c2=O)c1	x	u	x	16.5%	x	i
Cc1ccc(C(=O)O)cc1N1C(=O)c2cccc3c([N+](=O)[O-])ccc(c23)C1=O	u	i	-14.8%	-8.9%	18.4µM*	u
Nc1c(Br)cc(/C=C2\C=Cc3ccccc32)cc1Br	x	i	x	x	x	i
O=C(NN=Cc1ccccc1O)c1cccc([N+](=O)[O-])c1	0.581µM*	u	-3.6%	-26.5%	1.4%	u
CCc1ccc(CNC(=O)c2cccc(-n3cnc4cccnc43)c2C)cc1	x	i	x	13.5%	x	i
O=[N+]([O-])c1ccc(NNC(=S)Nc2ccc(F)cc2)cc1	-1.7%	20.6µM*	-7.5%	-98.2%	-1.0%	u
COc1cccc(CCc2ccccc2OCC(CN(C)C)OC(=O)CCC(=O)O)c1 (configuration not stated)	29.9µM*	i	x	x	29.3%	i
COc1cccc(NC(=O)c2nn(-c3ccc(C)cc3)c(=O)n(C)c2=O)c1	x	i	x	-30.9%	x	i
CCn1nc(NC(=O)c2ccco2)c2cc3ccccc3nc21	u	u	-2.7%	-1.8%	20.6µM*	i
CC(=O)c1ccc(N2CCN(C(=O)CCCc3nc4ccccc4s3)CC2)cc1	-4.0%	i	-2.6%	28.8%	18.4µM*	i
Cc1ccc(C(=O)Nc2ncc(Cc3ccc(F)cc3)s2)o1	-2.1%	9.2µM*	-0.3%	-9.1%	u	5.8µM*
Cc1ccc2nc(SC(Cc3cc(Cl)ccc3Cl)C(=O)O)[nH]c2c1 (configuration not stated)	x	x	x	11.3%	x	x
CCCOc1ccc(C(=O)C(CN2CCOCC2)c2ccccc2)cc1 (configuration not stated)	11.2µM*	u	-6.5%	10.3%	17.8µM*	u
COc1cccc(Cn2ncc3c4sc(SC)cc4n(C)c3c2=O)c1	x	i	x	x	x	i
c1ccc(-c2csc3ncnc(NCCCN4CCOCC4)c23)cc1	-3.5%	8.2µM*	-0.8%	24.0%	-0.1%	i
CCN1C(=O)[C@H]2[C@@H](c3ccc(-c4cccc(Cl)c4)c(OC)c3)N3CCCC[C@@]3(C(=O)OC)[C@H]2C1=O	20.1%	20.6µM*	2.9%	-18.8%	-1.7%	i
Cc1ccc2c(c1)[C@H]1[C@H](CO2)[C@H](c2ccccc2)[C@]2(C)C(=O)Nc3ccc(Cl)cc3C(=O)N12	14.6µM*	u	0.9%	-26.0%	u	u
CN(C)c1ccc(C2CC(c3c(O)n(C4CCCCC4)c(=O)[nH]c3=O)=Nc3ccccc3S2)cc1 (configuration not stated)	x	i	x	2.2%	x	i
CCc1nnc(SC(CC)C(=O)NCCOC)c2cc3occc3n12 (configuration not stated)	x	i	x	34.3%	x	i
SMILES	SW480 rereplic	KB-V1 cytotox	PTAP TSG101 blk	RGS4 inh	MCF10A rerep	KB-3-1 cytotox
O=C1S/C(=C\c2ccc(O)c([N+](=O)[O-])c2)C(=O)N1Cc1cccc([N+](=O)[O-])c1	-4.1%	u	-4.4%	-35.7%	u	i
COC(=O)[C@@]1(Cc2ccc(F)cc2)[C@H]2c3cc(C(=O)N4CCCC4)n(CCc4ccc(OC)c(Br)c4)c3C[C@H]2CN1C(=O)c1ccccc1	x	u	x	x	x	25.9µM*
Cn1c(NCCCN2CCOCC2)nc2c1c(=O)n(Cc1ccc(Cl)c(Cl)c1)c(=O)n2C	0.8%	14.6µM*	0.2%	5.1%	u	i
COc1ccc(C2NC(=O)c3sc4nc(C)c(C(C)=O)c(-c5ccc(Cl)cc5)c4c3N2)cc1 (configuration not stated)	u	i	-0.3%	-13.2%	16.4µM*	i
CNc1nc(SCc2ccccc2Cl)nc2c1CCCC2	-0.1%[9.22 µM]	u	0.8%	19.2%	18.4µM*	i
Cc1ccc(S(=O)(=O)NCC(=O)NCC(=O)N(C)Cc2ccc3ccccc3c2)cc1C	8.8%	13µM*	0.5%	-5.2%	u	u
O=C1COc2ccc(-c3csc(=Nc4ccc(OC(F)F)cc4)n3CC3CCCO3)cc2N1 (configuration not stated)	u	2.91µM*	-4.4%	-6.6%	16.4µM*	u
C[C@]12C=CC(=O)N[C@@H]1CC[C@@H]1C2CC[C@]2(C)C(C(=O)Nc3cc(C(F)(F)F)ccc3C(F)(F)F)CC[C@@H]12 (some centres not stated)	6.9%	x	x	x	21.4%	x
COC(=O)c1cc(NC(=O)c2ccc([N+](=O)[O-])cc2)c(=O)oc1C	u	i	-5.2%	-3.2%	-0.7%	i
COc1cccc(NC(=O)CSc2nc3c(oc4ccccc43)c(=O)n2Cc2ccco2)c1	x	i	x	-7.9%	x	i
CCCCOCCCNC(=O)CN1C(=O)c2ccccc2C1=O	27.9%	i	-7.4%	7.4%	3.66µM*	i
O=C(C=C=Nc1ccccc1)C(=O)N=C=Cc1ccccc1	u	i	-4.2%	-9.4%	4.61µM*	i
CN(C)c1ccc(C=c2c3cc(O)ccc3n3c2cc(-c2ccccc2)[n+]3C)cc1	14.5%	u	6.4%	u	-0.5%	u
